Marburg entry inh – inhibitors of Marburg virus binding or cell entry; Potency, µM (highest dose often 37.8 µM), actives largely listed as inhibitors; Marburg virus pseudotyped entry inhibition, cell reporter; actives 1.8% (n = 300,000); calls by dose curve; tested in HEK293 cells
Pf growth 96h – P. falciparum growth inhibition at 96 hour, primary screen for plastid delayed-death inhibitors; P. falciparum luciferase reporter growth, 96 h; Potency, µM (top dose mostly 28.7 µM), usual class: inhibitors; actives 6.9% (n = 320,000); AID 504834
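P. falciparum expressing integrated firefly luciferase, in erythrocytes at 2% hematocrit, 0.05% parasitemia, incubated with compounds 96 h at 37 C, 5% CO2. Growth inhibition read as loss of luminescence; two-generation exposure targets delayed-death apicoplast inhibitors.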
HCV inh – inhibitors of hepatitis C virus infection | Huh7.5.1 HCVcc-Cre infection, luciferase reporter, 44 h | Potency, µM (series often up to 41.8 µM), most hits filed as inhibitors | actives 3.4% (n = 340,000) | AID 651820
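Whole-lifecycle infectious HCVcc-Cre system; cells 1,000/well, compound then virus (~0.5 moi) added 4 h after plating, 44 h culture. Luciferase read 15 sec following 15 min substrate incubation, room temp.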
Pf growth 48h – P. falciparum growth inhibition at 48 hours (one generation); Potency, µM (titrated, usually from 28.7 µM), usual class: inhibitors; P. falciparum luciferase growth in erythrocytes, 48 h; actives 5.9% (n = 310,000)
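Growth was read as firefly luciferase luminescence after a 48 h, 37 C, 5% CO2 exposure of compounds to reporter-bearing P. falciparum cultures (0.1% parasitemia, 2% hematocrit final) in Albumax-supplemented RPMI 1640.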
HCMV antiviral – inhibitors of human cytomegalovirus; HFF cells, HCMV-luciferase reporter, 72 h; hits give low values; activity change, negative = inhibition, % at 57.5 µM; actives 4.5% (n = 410,000); in the data active means activity change below about -60%; inconclusive means no clear call, values can overlap the other calls; inactive means above about -39%
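HFF cells seeded 16 h at 37C, treated with compounds, infected with luciferase-reporter HCMV at MOI 1 PFU/cell; luciferase read at 72 h post infection, normalized to buffer-only and Salinomycin controls.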
Lassa entry inh – blocks Lassa virus binding to or entry into cells. Lassa virus pseudotype entry inhibition, cell reporter. Potency, µM (top dose mostly 37.9 µM), most hits filed as inhibitors. actives 1.2% (n = 300,000); calls by dose curve; tested in HEK293 cells; further: nearly all actives have a fitted effect of over 50% in size
Large screens that a line does not name were inactive. Only some compounds are listed: those with a hit (about 14% of all), similar ones and a draw of the others. Unless noted, the call rests on the fitted dose curve; in most records, active means well fitted inhibition curve with a large enough effect; inconclusive means small, poorly fitted or top-dose-only effect, or another doubt; inactive means no such curve, though single readings can be large or run the other way.

O=C(CC(c1ccccc1)c1cc(Br)ccc1O)NCC1(c2ccccc2)CCCC1 (stereo unspecified)	Marburg entry inh inconclusive, HCMV antiviral -105, Lassa entry inh inconclusive (no result: Pf growth 96h, HCV inh, Pf growth 48h)
COc1cc(C2NC(=O)N(C)C3=C2C(=O)CCC3)cc(OC)c1OC (stereo unspecified)	none
Cc1cccc(C(=O)N2CCC(=O)N(C(COCc3ccccc3)Cc3ccccc3)CC2)c1 (stereo unspecified)	Pf growth 96h 13.1µM, Lassa entry inh 5.8µM
CCc1nc2c(OCc3ccc(C#N)cc3)cccn2c1N(C)C(=O)c1ccc(C)cc1	none (no result: Marburg entry inh, Pf growth 96h, HCV inh, Pf growth 48h, Lassa entry inh)
CCCCn1c(NS(=O)(=O)c2ccc(C)cc2)c(S(=O)(=O)c2ccccc2)c2nc3ccccc3nc21	Pf growth 96h 4.1µM, HCV inh inconclusive, Pf growth 48h inconclusive
COc1ccc2cc3c(N)nn(C(=O)C4CCC(C(C)(C)C)CC4)c3nc2c1 (stereo unspecified)	Pf growth 96h inconclusive, Pf growth 48h inconclusive, HCMV antiviral -79
CCOc1ccc2oc(=O)cc(CN3CCN(C(=O)c4cccc(F)c4)CC3)c2c1	none (no result: Pf growth 96h, HCV inh, Pf growth 48h)
COc1cc2onc(C3CCN(C(=O)C(C)(C)C)CC3)c2cc1OC	none (no result: Marburg entry inh, Pf growth 96h, HCV inh, Pf growth 48h, Lassa entry inh)
CCN(CC)S(=O)(=O)c1ccc(C(=O)NC2CC(=O)N(c3ccc(OC)c(OC)c3)C2)cc1 (stereo unspecified)	none (no result: Marburg entry inh, Pf growth 96h, HCV inh, Pf growth 48h)
Cc1nnc(SCC(=O)c2cc(C)n(-c3ccc4c(c3)OCO4)c2C)s1	Marburg entry inh inconclusive, HCV inh 11µM, Pf growth 48h inconclusive, HCMV antiviral -66
O=C(O)c1cc(O)c2c(c1)[C@@H]([C@H]1c3cc(C(=O)O)cc(O)c3C(=O)c3c(O[C@@H]4O[C@H](CO)[C@@H](O)[C@H](O)[C@H]4O)cccc31)c1cccc(OC3O[C@H](CO)[C@@H](O)[C@H](O)[C@H]3O)c1C2=O (stereo partly specified)	Pf growth 48h inconclusive (no result: Marburg entry inh, Lassa entry inh)
COc1ccc(C(CC(=O)c2ccccc2)CC(=O)c2ccccc2)cc1	Marburg entry inh inconclusive, Pf growth 96h inconclusive, Pf growth 48h inconclusive
COc1ccccc1Oc1ccc2c(c1)C(=O)N(c1ccc(C)cc1)C2=O	none
O=C(c1ccco1)N1CCN(c2cc(N3CCOCC3)c(F)cc2[N+](=O)[O-])CC1	Pf growth 96h inconclusive, HCMV antiviral -103, Lassa entry inh inconclusive
CCc1ccc(CNC(=O)c2cnc(N3CCCCC3)c3ccccc23)cc1	Lassa entry inh inconclusive (no result: Marburg entry inh, Pf growth 96h, HCV inh, Pf growth 48h)
CCC(CC)N1CCN(C(=O)c2cccc(Cl)c2)CC1	Marburg entry inh inconclusive, Pf growth 96h 13.1µM
Cc1cc(C(=O)COC(=O)c2ccc(N)c([N+](=O)[O-])c2)c(C)n1Cc1ccc2c(c1)OCO2	HCV inh 13µM (no result: Marburg entry inh, Lassa entry inh)
CN1C(=O)NC(c2ccccc2[N+](=O)[O-])C2=C1CC(C)(C)CC2=O (stereo unspecified)	Marburg entry inh inconclusive, Pf growth 96h 9.3µM
CCCCN(CCCC)CCCNC(=O)c1cc(-c2ccc(Cl)s2)nc2ccccc12	Marburg entry inh inconclusive (no result: Pf growth 96h, HCV inh, Pf growth 48h)
CCOC(=O)/C=c1/s/c(=C\c2c(OC)ccc3ccccc23)c(=O)n1CC(=O)NCC1CCCO1 (stereo unspecified)	Marburg entry inh inconclusive, HCV inh inconclusive, HCMV antiviral -87.4, Lassa entry inh inconclusive (no result: Pf growth 96h, Pf growth 48h)
Cc1ccc(-c2csc(N/N=C/c3ccco3)n2)c(C)c1	Marburg entry inh 1.8µM, HCV inh inconclusive, Pf growth 48h 13µM, HCMV antiviral inconclusive, Lassa entry inh 3.3µM
Cc1ccc2occ(CC(=O)Nc3ccc(S(=O)(=O)N4CCCC(C)C4)cc3)c2c1 (stereo unspecified)	Lassa entry inh inconclusive (no result: Pf growth 96h, HCV inh, Pf growth 48h)
COc1ccc(Cl)cc1N1C(=O)CN(Cc2cc(OC)c(OC)c(OC)c2)C1=S	HCV inh 16µM, Pf growth 48h 3.3µM (no result: Marburg entry inh, Lassa entry inh)
CCn1c(=O)c2cc(C(=O)NCCN(C)C)sc2c2ccccc21	Marburg entry inh 7.1µM, HCV inh 10µM, Lassa entry inh inconclusive
CCCC(=O)c1ccc(N2CCN(C(=O)OCC)CC2)c(F)c1	Pf growth 96h 9.3µM
Cc1cccc(C(=O)N2CCC(=O)N(C(COCc3cccc(C(F)(F)F)c3)Cc3ccccc3)CC2)c1 (stereo unspecified)	Marburg entry inh inconclusive, Pf growth 96h 9.28µM, Pf growth 48h inconclusive, HCMV antiviral inconclusive, Lassa entry inh inconclusive
Cc1ccc(S(=O)(=O)N2CCC(=O)N(C(COCc3ccc(Cl)cc3)Cc3ccccc3)CC2)cc1 (stereo unspecified)	Pf growth 96h 10.4µM, HCV inh inconclusive, Pf growth 48h 11.7µM, Lassa entry inh inconclusive
COc1ccc(/C=N/Nc2nnc(Cc3ccc(OC)c(OC)c3)c(=O)[nH]2)cc1	Pf growth 96h inconclusive, HCMV antiviral -68
Cc1cc(C)cc(OCC(=O)N(C)CC(=O)Nc2ccc(N3CCOCC3)cc2)c1	none

Bioassay records deposited in PubChem by National Center for Advancing Translational Sciences (NCATS).
